# Measured values taken from PubChem BioAssay (NCI).
# Compounds without any hit were thinned out: in the full panel of roughly 83,000, 20% have a hit.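 Percent growth is the endpoint: 0 to 100 indicates growth inhibition (40 means 60% inhibition), 0 means no net growth, and negative values indicate cell death.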 A number with no mark means an inactive call. Active and inactive are the calls of the source. The calls were made as follows: active = growth percent below 10; inactive = the rest.
# Key:
# Experiment in all cases: NCI-60 one-dose screen, 48 h (100 = growth as untreated, 0 = no growth, -100 = all killed)
# Details in all cases: 10 µM unless noted
# HCT-15 colon = system: HCT-15 colon
# HT29 colon = system: HT29 colon
# SNB-19 CNS = system: SNB-19 CNS
# U251 CNS = system: U251 CNS
# PC-3 prostate = system: PC-3 prostate
# SK-MEL-5 melanoma = system: SK-MEL-5 melanoma
# UACC-62 melanoma = system: UACC-62 melanoma
# LOX IMVI melanoma = system: LOX IMVI melanoma
# SK-MEL-28 melanoma = system: SK-MEL-28 melanoma
Compound,growth (HCT-15 colon),growth (HT29 colon),growth (SNB-19 CNS),growth (U251 CNS),growth (PC-3 prostate),growth (SK-MEL-5 melanoma),growth (UACC-62 melanoma),growth (LOX IMVI melanoma),growth (SK-MEL-28 melanoma)
O=C(Nc1cccc(-n2cc(-c3ccncc3)c(-c3ccc(Cl)c(O)c3)n2)c1)Nc1ccc(Cl)c(Cl)c1,19.8%,45.9%,30.3%,12.4%,5.43% (active),-40.2% (active),14.9%,21.9%,24.6%
CN1CCN(Cc2ccc(NC(=O)c3cncc(C#Cc4cnc(N)c5cnccc45)c3)cc2C(F)(F)F)CC1,7.9% (active),-14.7% (active),32%,28.9%,26.8%,-45.3% (active),-74.8% (active),-93.4% (active),-84.5% (active)
COc1cc(-c2nn(-c3cccc(NC(=O)Nc4cccc(C(F)(F)F)c4)c3)cc2-c2ccncc2)ccc1Cl,5.28% (active),-64% (active),23.5%,-82.2% (active),-23% (active),-97.8% (active),-76.1% (active),-64.2% (active),-18.6% (active)
CCn1c2ccccc2c2cc(NC(=O)Nc3ccc([N+](=O)[O-])cc3C)ccc21,25.5%,17.9%,66.6%,31.5%,19.2%,48.1%,38.9%,39.2%,67.2%
CC(=O)Oc1csc(N(C(C)=O)c2cccc(C(F)(F)F)c2)n1,94.4%,102%,97.8%,88.3%,85.6%,92.1%,89.2%,92.3%,103%
CCN(CC)CCC(CNc1ccnc2cc(Cl)ccc12)c1ccccc1 (stereo unspecified),34.1%,7.02% (active),92.5%,50.7%,56.5%,-75.2% (active),57.6%,39%,-99.9% (active)
COC(=O)C(Sc1ccc(Cl)cc1)C1SC(=S)N(Cc2ccccc2)C1=O (stereo unspecified),73.9%,111%,92.6%,90.3%,97.4%,101%,99.1%,74.9%,109%
CCOc1cc2c(Cl)ncnc2c(OCC)c1OCC,55.1%,78.4%,97.3%,82.6%,18.1%,77.4%,64.3%,83.1%,58.1%
FC(F)(F)c1cccc(-c2cn3c(ccc4ccccc43)n2)c1,90.9%,102%,100%,86.9%,83%,92.4%,79.9%,90.1%,115%
O=c1[nH]c2ccc(Br)cc2c2c1C(c1ccc(Cl)cc1)c1c(ncn3nc(-c4ccco4)nc13)O2 (stereo unspecified),64.9%,73%,75.8%,80.8%,72.1%,67.4%,59.8%,76.7%,91.1%
O=[N+]([O-])c1cnc(Sc2ccncn2)s1,-16% (active),55.5%,103%,91.9%,14.4%,88.2%,70.4%,64.5%,-61% (active)
CC(C)(C)n1cc(-c2ccnc(NCCCNS(=O)(=O)c3ccc(Br)cc3)c2)c(-c2cccc(O)c2)n1,-47.3% (active),1.23% (active),48.7%,29.5%,16.9%,15.1%,42.9%,-75.6% (active),-32.1% (active)
COc1cccc(-c2nc3sccn3c2-c2ccnc(NCCCNS(=O)(=O)c3ccc(C(F)(F)F)cc3)c2)c1,38.7%,47.2%,69.4%,55.1%,29.1%,5.99% (active),43%,55.3%,72.4%
O=C(c1ccccc1)c1c(/C=C/c2ccccc2)c2ccccc2[nH]c1=O,101%,106%,79.4%,90.5%,89.5%,96.4%,70.3%,105%,113%
Oc1ccc(Cl)cc1-c1cc(-c2ccc(F)cc2)n[nH]1,30%,98.7%,77.6%,63.8%,63.8%,45.2%,59.2%,61.3%,105%
CC(O)CN1CCCCC1 (stereo unspecified),107%,92.3%,100%,99.6%,102%,105%,101%,101%,109%
O=c1ccn(C2CC(O)C(O)C(CO)O2)c(=O)[nH]1 (stereo unspecified),117%,113%,110%,125%,89.5%,137%,105%,109%,109%
Cc1ccc(S(=O)(=O)c2nc(-c3ccccc3)oc2S(C)(=O)=O)cc1,-14.2% (active),-6.17% (active),60.9%,60.7%,84%,88.8%,75.7%,-32.7% (active),62.6%
CC(NNC(C)c1ccccc1)c1ccccc1 (stereo unspecified),105%,95.2%,100%,106%,94%,101%,110%,101%,118%
COc1cc(NC(N)=NCCC(C)(C)c2ccc(C(F)(F)F)cc2)ncc1C#N,14.6%,-37% (active),48.4%,-37.4% (active),25.4%,-80.2% (active),10.4%,18.3%,-55.6% (active)
COc1ccc(-c2nc(SCCC(C)C)nc(Nc3ccc(F)c(Cl)c3)c2C#N)cc1,84.9%,75.9%,77.9%,33.7%,80%,94.1%,97.5%,76.4%,105%
c1ccc(Nc2nc(Nc3ccccc3)nc(Nc3ccccc3)n2)cc1,82.9%,75.3%,98.3%,91.4%,79.7%,78%,83%,82.7%,79%
CCO/C=N/C1=C(C#N)C(c2ccc(Cl)cc2)c2c(c3ccccc3n(C)c2=O)O1 (stereo unspecified),41.1%,35%,72.9%,79.3%,63%,74.2%,46.5%,64.7%,83.9%
O=C(NNC(=O)N1c2ccccc2C=Cc2ccccc21)c1ccccc1,101%,103%,100%,109%,98.5%,104%,101%,104%,102%
Nc1cccc(-c2nc3sccn3c2-c2ccnc(NCCNS(=O)(=O)c3ccc(C(F)(F)F)cc3)n2)c1,47.3%,45.7%,75.4%,52.4%,51.6%,32.9%,61.6%,38.8%,82.2%
C/C=C/C1=CN2C(=O)c3cc(OC4OC(C)C(NC)C(C)(O)C4O)c(C)cc3N=C[C@@H]2C1 (stereo partly specified),4.13% (active),5.72% (active),14.7%,9.48% (active),7.19% (active),-51.3% (active),-80.4% (active),-11.2% (active),-24.2% (active)
CC(C)(C)n1cc(-c2ccnc(NCCCNS(=O)(=O)c3ccc(C(F)(F)F)cc3)c2)c(-c2cccc(O)c2)n1,-55.6% (active),2.27% (active),6.04% (active),12.9%,13.2%,16.7%,48.7%,-81.8% (active),-48.3% (active)
C=COC(=O)CCCCCCCCC,113%,100%,97.6%,105%,102%,107%,99.2%,98.5%,106%
CCOC(=O)CC(=O)OC,102%,96.5%,96.3%,101%,95.3%,100%,104%,100%,104%
